Several values for one entry are separate records, joined by “and”; a condition that tells them apart may be missing. Identical values can stand only once. Inconclusive results are not listed. Activity calls are given as the source filed them. Unless noted, calls come from the whole dose curve; as a rule, active = well fitted curve in the direction sought with a large enough effect in the repeat runs; inconclusive = weak or mixed curves; inactive = no such curve, though single readings can be large; an effect the other way counts as inactive or inconclusive.
What was measured:
[1] = target: Luciferin 4-monooxygenase (Photinus pyralis) (UniProt P08659); assay: qHTS assay to identify small molecule inhibitors of firefly luciferase (AID 1224835); note: nearly all actives have a fitted effect of over 25% in size; note: potency is the fitted concentration of half-maximal effect; for activity change, negative = inhibition: series mostly up to about 120 µM
Sequence of Luciferin 4-monooxygenase (Photinus pyralis) (P08659 whole entry, looked up): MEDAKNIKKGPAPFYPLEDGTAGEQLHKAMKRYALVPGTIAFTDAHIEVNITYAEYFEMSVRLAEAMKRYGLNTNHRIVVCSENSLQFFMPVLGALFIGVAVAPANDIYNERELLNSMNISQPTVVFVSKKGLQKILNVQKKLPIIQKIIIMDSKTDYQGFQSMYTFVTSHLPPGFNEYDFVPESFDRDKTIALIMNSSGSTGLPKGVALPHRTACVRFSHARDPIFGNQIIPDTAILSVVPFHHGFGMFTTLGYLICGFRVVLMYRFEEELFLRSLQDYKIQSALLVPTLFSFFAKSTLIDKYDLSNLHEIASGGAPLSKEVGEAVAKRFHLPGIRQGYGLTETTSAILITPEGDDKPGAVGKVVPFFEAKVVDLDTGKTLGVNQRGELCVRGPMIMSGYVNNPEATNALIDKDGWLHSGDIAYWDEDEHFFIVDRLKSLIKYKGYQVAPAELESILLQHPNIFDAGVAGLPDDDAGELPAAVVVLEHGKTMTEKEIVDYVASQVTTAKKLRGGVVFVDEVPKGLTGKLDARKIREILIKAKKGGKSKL
Procedure, shortened: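 Quantitative HTS format; KM concentrations of both substrates. Purified P. pyralis FLuc activity quantified from luminescence images.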

[2] = qHTS assay to identify small molecule agonists of the constitutive androstane receptor (CAR) signaling pathway - cell viability counter screen (AID 1224836); note: nearly all actives have a fitted effect of over 45% in size; note: potency is the fitted concentration of half-maximal effect; for viability change, negative = cytotoxic: series mostly up to about 92 µM
Procedure, shortened: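 Compound titrations (15 concentrations) went onto HepG2-CYP2B6-hCAR cells 4 h after seeding, alongside PK11195 at a final 0.75 uM; a 23 h, 37 C/5% CO2 incubation preceded CellTiter-Fluor viability measurement.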

[3] = qHTS assay to identify small molecule antagonists of the constitutive androstane receptor (CAR) signaling pathway - cell viability counter screen (AID 1224837); note: nearly all actives have a fitted effect of over 45% in size; note: potency is the fitted concentration of half-maximal effect; for activity change, negative = cytotoxicity: series mostly up to about 92 µM
Procedure, shortened: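 Using CellTiter-Fluor, viability is scored in HepG2 cells stably carrying hCAR and a 2.2kb CYP2B6 reporter after 23 hr compound exposure across 15 concentrations, with CITCO present at 50 nM.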

[4] = target: Nuclear receptor subfamily 1 group I member 3 (Homo sapiens) (UniProt Q14994); assay: qHTS assay to identify small molecule antagonists of the constitutive androstane receptor (CAR) signaling pathway (AID 1224838);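 note: HepG2 cells stably expressing hCAR with CYP2B6 luciferase reporter stimulated by CITCO; nearly all actives have a fitted effect of over 40% in size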; note: potency is the fitted concentration of half-maximal effect
Sequence of Nuclear receptor subfamily 1 group I member 3 (Homo sapiens) (Q14994 whole entry, looked up): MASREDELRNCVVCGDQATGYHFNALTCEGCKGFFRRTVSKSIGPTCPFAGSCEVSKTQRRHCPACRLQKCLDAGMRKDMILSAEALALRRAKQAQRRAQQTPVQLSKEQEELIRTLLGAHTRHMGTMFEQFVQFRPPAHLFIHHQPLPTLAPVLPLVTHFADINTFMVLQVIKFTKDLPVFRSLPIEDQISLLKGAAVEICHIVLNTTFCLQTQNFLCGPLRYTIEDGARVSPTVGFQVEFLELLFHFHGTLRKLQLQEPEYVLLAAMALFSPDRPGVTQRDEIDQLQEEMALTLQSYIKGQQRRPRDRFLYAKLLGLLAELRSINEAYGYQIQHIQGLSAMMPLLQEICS
Procedure, shortened: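 Reporter luminescence was quantified after 24 h exposure of hCAR/CYP2B6-2.2kb double-stable HepG2 cells to compounds at 15 concentrations in the presence of 50 nM CITCO final.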

[5] = target: Nuclear receptor subfamily 1 group I member 3 (Homo sapiens) (UniProt Q14994); assay: qHTS assay to identify small molecule agonists of the constitutive androstane receptor (CAR) signaling pathway (AID 1224839); note: nearly all actives have a fitted effect of over 15% in size; note: potency is the fitted concentration of half-maximal effect;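 for activation: HepG2 cells stably carrying human CAR and a CYP2B6 luciferase reporter; series mostly up to about 92 µM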
Procedure, shortened: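 In this screen, CAR-driven CYP2B6 promoter activity is measured by luminescence in HepG2-CYP2B6-hCAR cells after 24 h with test compounds and 0.75 uM PK11195 (final concentration).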

[6] = qHTS assay to identify small molecule antagonists of the estrogen related receptor signaling pathway with the pleiotropic PPARgamma coactivator (PGC) from Tox21 10K library - cell viability counter screen (AID 1224840; active = well fitted cell-killing curve with a large enough effect in the repeat runs, not every such curve was filed as active; note: nearly all actives have a fitted effect of over 40% in size; note: potency is the fitted concentration of half-maximal effect)
Procedure, shortened: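 Here the PGC/ERR cells serve as a cytotoxicity control: they are exposed to compounds for 17.5 hours at 37 C, and live-cell signal is quantified using CellTiter-Fluor fluorescence.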

[7] = qHTS assay to identify small molecule agonists of the estrogen related receptor signaling pathway with the pleiotropic PPARgamma coactivator (PGC) from Tox21 10K library (AID 1224842); note: nearly all actives have a fitted effect of over 15% in size
Procedure, shortened: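 PGC/ERR reporter cells (NTP line) were seeded 2,000 per well, rested 6 h at 37 C/5% CO2, then pin-dosed with compounds in DMSO for 18 h at 37 C; luciferase read by One-Glo luminescence after 30 min at room temperature.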

[8] = qHTS assay to identify small molecule agonists of the hypoxia (HIF-1) signaling pathway - cell viability counter screen (AID 1224844; calls by dose curve; note: nearly all actives have a fitted effect of over 50% in size; note: potency is the fitted concentration of half-maximal effect)
Procedure, shortened: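 Multiplexed with the HRE beta-lactamase assay, this viability read used CellTiter-Glo luminescence (30 min, RT) on HRE-bla ME-180 cells treated 17 hrs with compounds in 0.5% dialyzed FBS medium.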

[9] = qHTS assay to identify small molecule antagonists of the estrogen related receptor signaling pathway with the pleiotropic PPARgamma coactivator (PGC) from Tox21 10K library (AID 1224841; call rule not given here; note: actives are mostly falling curves and most rising ones were filed inactive; nearly all actives have a fitted effect of over 50% in size; note: potency is the fitted concentration of half-maximal effect; for activity, negative = inhibition: series mostly up to about 92 µM)
Procedure, shortened: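 Each well held 2,000 PGC/ERR cells, pre-incubated six hours (37 C, 5% CO2). Test substances in DMSO were added by pin tool and left for 18 h at 37 C before luciferase detection by One-Glo.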

[10] = target: Thyrotropin receptor (Homo sapiens) (UniProt P16473); assay: qHTS assay to identify small molecule agonists of the thyroid stimulating hormone receptor (TSHR) signaling pathway (AID 1224843; calls by dose curve; note: nearly all actives have a fitted effect of over 45% in size; note: potency is the fitted concentration of half-maximal effect)
Sequence of Thyrotropin receptor (Homo sapiens) (P16473 whole entry, looked up): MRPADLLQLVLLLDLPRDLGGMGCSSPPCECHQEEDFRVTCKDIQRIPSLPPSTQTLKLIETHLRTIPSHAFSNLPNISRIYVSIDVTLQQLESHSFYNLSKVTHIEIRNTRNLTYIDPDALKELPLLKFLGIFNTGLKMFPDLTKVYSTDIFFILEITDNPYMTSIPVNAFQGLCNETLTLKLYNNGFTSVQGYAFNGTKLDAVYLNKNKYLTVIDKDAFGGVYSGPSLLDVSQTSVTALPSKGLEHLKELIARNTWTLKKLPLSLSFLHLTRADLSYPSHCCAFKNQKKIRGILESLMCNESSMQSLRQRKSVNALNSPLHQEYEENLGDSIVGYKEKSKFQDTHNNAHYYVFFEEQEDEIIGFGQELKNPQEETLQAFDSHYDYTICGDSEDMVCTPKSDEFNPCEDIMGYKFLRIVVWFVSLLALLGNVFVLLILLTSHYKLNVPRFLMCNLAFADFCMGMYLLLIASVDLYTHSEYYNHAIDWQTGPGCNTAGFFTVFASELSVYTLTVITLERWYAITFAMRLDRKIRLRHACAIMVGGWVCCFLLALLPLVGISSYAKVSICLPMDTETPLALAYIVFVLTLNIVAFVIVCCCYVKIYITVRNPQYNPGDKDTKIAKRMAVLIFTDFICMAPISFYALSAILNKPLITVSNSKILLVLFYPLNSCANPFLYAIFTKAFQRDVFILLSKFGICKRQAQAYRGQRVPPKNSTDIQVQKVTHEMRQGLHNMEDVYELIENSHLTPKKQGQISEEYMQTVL
Procedure, shortened: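 Cell line HEK293 with TSHR; density 800/well. Exposure 30 min RT. Readout HTRF cAMP (cAMP-d2/anti-cAMP-cryptate), 1 h RT before reading.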
% is set by controls: 0 for no effect and ±100 for the full control effect.

CCOC(=O)CC(=O)CCl
inactive: Potency [1] | Potency [2] | Potency [3] | Potency [4] | Potency [5] | Potency [6]

CC(C)CCCCCCCOP(=O)(Oc1ccccc1)Oc1ccccc1
inactive: Potency [1] | Potency [2] | Potency [3] | Potency [4] | Potency [6] | Potency [7] | Potency [8]
active: Potency [5] 27.4 µM

FC(F)(F)c1cccc(C2=CCN(CCc3ccc4ccccc4c3)CC2)c1
inactive: Potency [1] | Potency [2] | Potency [3] | Potency [4] | Potency [5] | Potency [6] | Potency [9] | Potency [7]

COP(N)(=S)OC
inactive: Potency [1] | Potency [2] | Potency [3] | Potency [4] | Potency [5] | Potency [6] | Potency [9] | Potency [7] | Potency [10] | Potency [8]

ClC1=C(Cl)[C@]2(Cl)[C@@H]3[C@@H](Cl)[C@H](Cl)C[C@@H]3[C@@]1(Cl)C2(Cl)Cl
inactive: Potency [1] | Potency [2] | Potency [3] | Potency [4] | Potency [5] | Potency [6] | Potency [9] | Potency [7] | Potency [8]

C=CC(=O)OCC(COC(=O)C=C)(COC(=O)C=C)COC(=O)C=C
active: Potency [2] 15.4 µM | Potency [3] 8.63 µM | Potency [4] 8.63 µM | Potency [6] 5.45 µM | Potency [9] 13.7 µM | Potency [10] 8.63 µM | Potency [8] 6.92 µM
inactive: Potency [1] | Potency [5] | Potency [7]

C[C@H]1CC[C@@H]2[C@@H](C)[C@H]3[C@H](C[C@H]4[C@@H]5CC=C6CC(O[C@@H]7O[C@H](CO)[C@H](O)[C@H](O[C@@H]8O[C@H](CO)[C@@H](O)[C@H](O)[C@H]8O)[C@H]7O[C@H]7O[C@@H](C)[C@H](O)[C@@H](O)[C@H]7O)CC[C@]6(C)[C@H]5CC[C@]34C)N2C1 (stereo not given in full)
inactive: Potency [1] | Potency [5] | Potency [9]
active: Potency [2] 22.4 µM | Potency [3] 22.4 µM | Potency [4] 22.4 µM | Potency [6] 22.4 µM | Potency [8] 16 µM

Clc1ccc(C(Cl)(Cl)Cl)c(Cl)c1
inactive: Potency [1] | Potency [2] | Potency [3] | Potency [4] | Potency [5] | Potency [6] | Potency [7]
active: Potency [9] 61.6 µM

Nc1ccccc1C(=O)Oc1ccc2ccccc2c1
inactive: Potency [2] | Potency [3] | Potency [4] | Potency [6] | Potency [10]
active: Potency [1] 1.78 µM | Potency [5] 54.5 µM

[Cl][Sn]([c]1ccccc1)([c]1ccccc1)[c]1ccccc1
inactive: activation [5] -23.6% [at 19 µM] | activation [7] -35.3% [at 19 µM]
active: Potency [1] 6.01 µM | Potency [2] 3.66 µM | Potency [3] 2.06 µM | Potency [4] 0.206 µM | Potency [6] 0.82 µM | Potency [9] 0.82 µM

COCC(=O)N(c1c(C)cccc1C)[C@H](C)C(=O)OC
inactive: Potency [1] | Potency [2] | Potency [3] | Potency [4] | Potency [5] | Potency [6] | Potency [9] | Potency [7] | Potency [10] | Potency [8]

O=C(CCl)Nc1ccccc1
active: Potency [2] 48.6 µM | Potency [3] 48.6 µM | Potency [4] 54.5 µM | Potency [6] 24.3 µM | Potency [9] 8.63 µM
inactive: Potency [1] | Potency [5] | Potency [7] | Potency [10]

c1ccc2c(c1)OCC(C1=NCCN1)O2 (stereo not given)
active: Potency [2] 23.7 µM | Potency [3] 29.8 µM | Potency [4] 21.1 µM | Potency [6] 21.1 µM
inactive: Potency [1] | Potency [5]

Cc1ccc(OP(=O)(Oc2ccccc2)Oc2ccccc2)cc1
active: Potency [5] 17.5 µM | Potency [9] 24.7 µM
inactive: Potency [1] | Potency [2] | Potency [3] | Potency [4] | Potency [6] | Potency [7] | Potency [8]

Cc1cc(SCc2sc(-c3ccc(C(F)(F)F)c(F)c3)nc2C)ccc1OCC(=O)O
inactive: Potency [2] | Potency [3] | Potency [4] | Potency [5] | Potency [6] | Potency [9] | Potency [7]
active: Potency [1] 44.8 µM | Potency [8] 12.3 µM

CC(C)OC(=S)S
inactive: Potency [1] | Potency [2]

Brc1c(Br)c(Br)c(Oc2c(Br)c(Br)c(Br)c(Br)c2Br)c(Br)c1Br
inactive: activity change, negative = inhibition [1] 1.46% [at 23.6 µM] | viability change, negative = cytotoxic [2] -2.08% [at 19 µM] | activity change, negative = cytotoxicity [3] 5.53% [at 19 µM] | activity, negative = inhibition [4] -4.8% [at 19 µM] | activation [5] -0.206% [at 19 µM] | viability change, negative = cytotoxic [6] 10.1% [at 19 µM] | activity, negative = inhibition [9] 39.4% [at 19 µM] | activation [7] 1.27% [at 19 µM] | activity change, negative = cytotoxicity [8] 12% [at 15.8 µM]

CCCCCCCCCCCCCCCCCCn1cc[n+](C)c1
active: Potency [2] 24.2 µM | Potency [3] 17.1 µM | Potency [4] 43 µM | Potency [6] 30.5 µM | Potency [9] 24.2 µM | Potency [8] 43.4 µM
inactive: Potency [1] | Potency [5] | Potency [7] | Potency [10]

O=c1c(C2CC(c3ccc(-c4ccc(Br)cc4)cc3)Cc3ccccc32)c(O)sc2ccccc12 (stereo not given)
inactive: Potency [1] | Potency [2] | Potency [3] | Potency [4] | Potency [5] | Potency [6] | Potency [7] | Potency [10]
active: Potency [9] 11.9 µM | Potency [8] 15.1 µM

CC(c1ccc(O)cc1)c1ccc(O)cc1
inactive: Potency [2] | Potency [3] | Potency [4] | Potency [6] | Potency [9] | Potency [7] | Potency [10] | Potency [8]
active: Potency [1] 74.7 µM and 44.8 µM | Potency [5] 51.1 µM and 30.6 µM

CC(C)(O)c1cnn2c(-c3ccc(F)c(-c4c(F)cccc4C#N)c3)cnc2n1
inactive: Potency [1] | Potency [2] | Potency [3] | Potency [4] | Potency [5] | Potency [6] | Potency [7] | Potency [10]
active: Potency [8] 54.9 µM
